Assay results reported in PubChem BioAssay AID1159580 (chemical genetic matrix, 2015).
Several values for one entry are separate records, joined by “and”; a condition that tells them apart may be missing. Identical values can stand only once. Out of some 5,500 compounds screened, about 2,000 (36%) were called active. Inconclusive results (about 18%) are left out. Cut-off read from the data, not from the text of the source: active = normalized growth mostly below about 0.91 (no sharp cut-off); inconclusive = no clear call, values can overlap the other calls; inactive = mostly above about 0.92. Some of the results follow.

Experiment: chemical genetic growth profiling, strain panel (AID 1159580);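 note: tested at 20 µM; growth read once vehicle control cultures reached saturation at 30 °C; 1 = growth at the plate median or of vehicle wells; lower values mean less growth of the strain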
Details: S. cerevisiae deletion strains, growth OD

Measured: normalized growth

C=C1CCC2C(CC2(C)C)C(=O)CCC1O (stereo unspecified)
inactive: locus YAL013W, strain DEP1, active compounds read low 0.984 | locus YAL021C, strain ccr4, active compounds read low 0.94 | locus YAL026C, strain drs2, active compounds read low 0.996 | locus YAL030W, strain snc1, active compounds read low 1 | locus YBL061C, strain skt5, active compounds read low 0.999 | locus YBR009C, strain hhf1, active compounds read low 0.987 | locus YBR021W, strain FUR4, active compounds read low 1.02 | locus YBR023C, strain chs3, active compounds read low 0.986 | locus YBR171W, strain sec66, active compounds read low 1 | locus YBR229C, strain ROT2, active compounds read low 1.01 | locus YBR231C, strain swc5, active compounds read low 1.01 | locus YBR279W, strain paf1, active compounds read low 0.995 | locus YCL011C, strain gbp2, active compounds read low 0.984 | locus YCL016C, strain dcc1, active compounds read low 0.983 | locus YCL029C, strain bik1, active compounds read low 1 | locus YCL061C, strain MRC1, active compounds read low 0.993 | locus YCL069W, strain vba3, active compounds read low 0.999 | locus YCR088W, strain abp1, active compounds read low 0.993 | locus YDL005C, strain med2, active compounds read low 0.991 | locus YDL035C, strain GPR1, active compounds read low 1 | locus YDL040C, strain nat1, active compounds read low 1 | locus YDL074C, strain BRE1, active compounds read low 1 | locus YDL101C, strain DUN1, active compounds read low 1.03 | locus YDL134C, strain PPH21, active compounds read low 1.04 | locus YDL185W, strain tfp1, active compounds read low 1.03 | locus YDL192W, strain arf1, active compounds read low 0.992 | locus YDR001C, strain nth1, active compounds read low 0.976 | locus YDR069C, strain doa4, active compounds read low 0.981 | locus YDR101C, strain arx1, active compounds read low 0.995 | locus YDR137W, strain rgp1, active compounds read low 0.985 | locus YDR159W, strain sac3, active compounds read low 1.06 | locus YDR162C, strain NBP2, active compounds read low 1.01 | locus YDR195W, strain ref2 0.968 | locus YDR297W, strain sur2, active compounds read low 1.01 | locus YDR318W, strain mcm21, active compounds read low 1 | locus YDR334W, strain swr1, active compounds read low 0.988 | locus YDR335W, strain msn5, active compounds read low 0.985 | locus YDR388W, active compounds read low 1.02 | locus YDR392W, strain spt3, active compounds read low 0.911 | locus YDR502C, strain sam2, active compounds read low 1.04 | locus YEL003W, strain gim4, active compounds read low 1 | locus YEL037C, strain rad23, active compounds read low 0.993 | locus YEL061C, strain CIN8 (second series), active compounds read low 0.993 | locus YEL061C, strain CIN8, active compounds read low 1.02 | locus YER015W, strain faa2, active compounds read low 0.981 | locus YER016W, strain bim1, active compounds read low 1 | locus YER110C, active compounds read low 1.02 | locus YER111C, strain swi4, active compounds read low 0.997 | locus YER155C, strain BEM2 (second series), active compounds read low 1.03 | locus YER155C, strain BEM2, active compounds read low 1 | locus YER167W, strain BCK2, active compounds read low 1 | locus YFR010W, strain ubp6, active compounds read low 0.996 | locus YGL078C, strain dbp3, active compounds read low 1.04 | locus YGL086W, strain mad1, active compounds read low 1.02 | locus YGL167C, strain pmr1, active compounds read low 0.975 | locus YGL173C, strain kem1, active compounds read low 1 | locus YGL227W, strain vid30, active compounds read low 0.985 | locus YGL240W, strain doc1, active compounds read low 1 | locus YGL248W, strain PDE1, active compounds read low 1.05 | locus YGL253W, strain hxk2, active compounds read low 1.02 | locus YGR078C, strain PAC10, active compounds read low 1.02 | locus YGR135W, strain pre9, active compounds read low 1.08 | locus YGR229C, strain SMI1, active compounds read low 0.945 | locus YGR252W, strain gcn5, active compounds read low 1.08 | locus YHR013C, strain ard1, active compounds read low 0.978 | locus YHR027C, strain rpn1, active compounds read low 1 | locus YHR030C, strain SLT2, active compounds read low 1.02 | locus YHR079C, strain IRE1 (second series), active compounds read low 1.01 | locus YHR079C, strain IRE1, active compounds read low 1.03 | locus YHR094C, strain hxt1, active compounds read low 1.01 | locus YHR129C, strain ARP1, active compounds read low 1.01 | locus YHR142W, strain chs7, active compounds read low 0.979 | locus YHR200W, strain rpn10, active compounds read low 1.03 | locus YIL066C, strain RNR3, active compounds read low 1.02 | locus YIL073C, strain SPO22, active compounds read low 1.09 | locus YIL125W, strain kgd1, active compounds read low 1.01 | locus YIR030C, strain dcg1, active compounds read low 1.01 | locus YJL092W, strain hpr5, active compounds read low 0.988 | locus YJL095W, strain BCK1 (second series), active compounds read low 0.987 | locus YJL095W, strain BCK1, active compounds read low 1.08 and 1.04 | locus YJL115W, strain asf1, active compounds read low 0.961 | locus YJL129C, strain trk1, active compounds read low 0.984 | locus YJL134W, strain LCB3, active compounds read low 1.01 | locus YJL154C, strain vps35, active compounds read low 0.99 | locus YJL164C, strain tpk1, active compounds read low 0.963 | locus YJL166W, strain qcr8, active compounds read low 0.993
